Bioassay records from PubChem BioAssay.
Gal4-VP16 FLuc: VP16 counterscreen qHTS for inhibitors of ROR gamma transcriptional activity; Potency, µM (series often up to 53.6 µM), actives largely listed as inhibitors; actives 3.5% (n = 310,000); Drosophila S2 Gal4-VP16 UAS-luciferase, luminescence, 20 h;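 also: Gal4-VP16 expression switched on by copper sulfate through the metallothionein promoter; nearly all actives have a fitted effect of over 50% in size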
RORg inh: qHTS for inhibitors of ROR gamma transcriptional activity; Nuclear receptor ROR-gamma (Mus musculus), P51450; Drosophila S2 Gal4-RORgamma UAS-luciferase reporter, 20 h; Potency, µM (series often up to 53.6 µM), usual class: inhibitors; actives 5.4% (n = 310,000); also: nearly all actives have a fitted effect of over 60% in size
Target sequence (P51450 whole entry, looked up, the tested form may be a part): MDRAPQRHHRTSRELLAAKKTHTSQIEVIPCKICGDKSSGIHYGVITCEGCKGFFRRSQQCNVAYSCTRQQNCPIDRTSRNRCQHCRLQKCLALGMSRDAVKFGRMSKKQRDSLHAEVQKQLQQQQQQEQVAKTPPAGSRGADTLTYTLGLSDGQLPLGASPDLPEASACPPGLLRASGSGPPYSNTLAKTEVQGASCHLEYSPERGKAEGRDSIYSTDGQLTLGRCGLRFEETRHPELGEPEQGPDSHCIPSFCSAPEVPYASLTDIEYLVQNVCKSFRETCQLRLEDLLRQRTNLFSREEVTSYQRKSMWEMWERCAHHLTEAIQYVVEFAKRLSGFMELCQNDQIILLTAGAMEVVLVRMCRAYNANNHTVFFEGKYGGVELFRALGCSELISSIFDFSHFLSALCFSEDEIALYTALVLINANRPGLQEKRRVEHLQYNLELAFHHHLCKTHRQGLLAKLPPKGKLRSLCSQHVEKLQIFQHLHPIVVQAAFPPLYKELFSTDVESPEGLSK
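Drosophila Schneider cells stably carrying a metallothionein-driven Gal4 DBD–ROR gamma fusion and a UAS-Photinus luciferase reporter were exposed to compound for 1 hr, then induced with copper sulfate (700 uM final) for 20 hr at ambient temperature before luminescence reading.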
uPA generation: qHTS for Inhibitors of Cell Surface uPA Generation; actives 0.31% (n = 330,000); Potency, µM (highest dose often 38.3 µM), most hits filed as inhibitors; cell surface uPA generation assay, qHTS; active = well fitted inhibition curve with a large enough effect; inconclusive = small, poorly fitted or top-dose-only effect; inactive = no such curve, though single readings can be large or run the other way; tested in mouse RAW 264.7 cells; also: nearly all actives have a fitted effect of over 55% in size
a7 integrin act: qHTS for Activators of Integrin-Mediated Alleviation for Muscular Dystrophy; AID 624291, 2012; alpha7betagal myoblasts, beta-gal FDG fluorescence, 48 h; actives 0.064% (n = 350,000); Potency, µM (doses to about 38.3 µM), usual class: activators; also: nearly all actives have a fitted effect of over 60% in size
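alpha7betagal+/- myoblasts (passage 13, 250/well) treated 48 h at 37C with compounds at 1:260 dilution of DMSO stock. Lysed, then beta-galactosidase activity read as FDG fluorescence (ex 480/em 540) after 30 min, with pre-read for autofluorescence.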
BCR signal inh: qHTS Assay to Find Inhibitors of Chronic Active B-Cell Receptor Signaling; ABC-DLBCL IkBa-CBG/CBR reporter, luminescence ratio, 4 h; Potency, µM (top dose mostly 46.1 µM), usual class: inhibitors; actives 0.05% (n = 340,000); active = well fitted inhibition curve with a large enough effect in the signal ratio, with a control signal flat, not every such curve was filed as active; inconclusive = small, poorly fitted or top-dose-only effect, or effect the other way, or a change in a side signal; the % refers to the signal ratio
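Cell line TMD8 (human ABC DLBCL), stably expressing tet-inducible CBG68-IkBa fusion and CBR; IMDM/0.5% FBS; cpd up to 46 uM; dox induction, 4 h, 37C/5% CO2; dual luminescence; green/red ratio; MG132 control.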
Mito fusion yeast: qHTS Assay for Small Molecule Inhibitors of Mitochondrial Division or Activators of Mitochondrial Fusion. AID 485298, 2010. S. cerevisiae fusion-defective mutant growth rescue, CellTiterGlo 48 h. actives 0.23% (n = 320,000). Potency, µM (highest dose often 46.1 µM), most hits filed as activators; also: nearly all actives have a fitted effect of over 45% in size
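Luminescent cell viability in 1536-well qHTS format served as the measure of rescued growth in ts fusion-mutant S. cerevisiae cultured on non-fermentable YPEG for 48 hours at 37C.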
Of the large screens only hits and unclear results are named; the others gave an inactive call. Compounds with a hit are over-represented: about 5.5% of the library has one in this group of screens. Unless noted, calls follow the shape of the dose curve; as a rule, active = well fitted curve in the direction sought with a large enough effect; inconclusive = small, poorly fitted or top-dose-only effect, or another doubt; inactive = no such curve, though single readings can be large; an effect the other way counts as inactive or inconclusive.

Nc1nc(-c2cccc(NS(=O)(=O)c3ccccc3)c2)cs1	Gal4-VP16 FLuc 18µM, RORg inh inconclusive
Cc1ccc[n+](CC(=O)c2ccc(NC(=O)c3ccccc3)cc2)c1	none
O=C(CNC(=O)c1ccc(Br)cc1)N/N=C/c1ccc[nH]1	BCR signal inh inconclusive
Cc1cc(C(=O)COc2ccc3ccc(=O)oc3c2)c(C)n1C	none
S=C(NCc1ccc(Cl)cc1)NCc1ccccn1	Gal4-VP16 FLuc inconclusive, RORg inh 16µM, uPA generation inconclusive
Nc1ccccc1C#CC(=O)c1ccccc1	Gal4-VP16 FLuc 7.08µM, RORg inh 7.08µM, uPA generation inconclusive, BCR signal inh inconclusive
O=C(N/N=C1\NC(=O)C(CO)(CO)S1)c1ccccc1	none
O=C(NC(=S)N1CCCC1)c1ccc(Cl)cc1Cl	Gal4-VP16 FLuc 1.41µM, RORg inh 0.891µM, a7 integrin act inconclusive
CCOc1cc2[nH]c(=S)n(Cc3ccc(C)o3)c(=O)c2cc1OCC	Gal4-VP16 FLuc 11.2µM, RORg inh 7.08µM (no result: uPA generation)
CCN(CC)C(=O)c1[nH]cnc1C(=O)N[C@@H](CC(C)C)C(=O)OC(C)(C)C	Gal4-VP16 FLuc inconclusive, RORg inh inconclusive
CCN(CC)S(=O)(=O)c1ccc(C(=O)NC2CC(=O)N(c3ccc4c(c3)OCCO4)C2)cc1 (stereo not given)	none (no result: Gal4-VP16 FLuc, RORg inh, uPA generation, a7 integrin act, Mito fusion yeast)
CCCC1=NN(C(=O)CCc2ccccc2O)C(O)(C(F)(F)F)C1 (stereo not given)	Gal4-VP16 FLuc inconclusive, RORg inh inconclusive
O=C(/C=C/c1ccc(Cl)cc1Cl)NC(=S)Nc1ccc(CN2CCOCC2)cc1	Gal4-VP16 FLuc 4.47µM, RORg inh 3.55µM, BCR signal inh inconclusive
Clc1ccc(C=Cc2ccccn2)c(Cl)c1	none (no result: Gal4-VP16 FLuc, RORg inh, BCR signal inh, Mito fusion yeast)
CCc1ccc(NC(=O)c2ccc(F)c(S(=O)(=O)N3CCN(c4ccc(OC)cc4)CC3)c2)cc1	none (no result: Gal4-VP16 FLuc, RORg inh, uPA generation, a7 integrin act, Mito fusion yeast)
CCN(CC(=O)Nc1ccccc1SC)Cc1nc2ccccc2c(=O)[nH]1	Gal4-VP16 FLuc 0.79µM, RORg inh 0.22µM, BCR signal inh inconclusive
CCC1CCCCN1Cc1ccc(OC)c(C)c1C (stereo not given)	RORg inh 11µM
CC1CCC(N(C)C(=O)CN2C(=O)NC(c3ccccc3)(c3ccccc3)C2=O)CC1 (stereo not given)	none (no result: Gal4-VP16 FLuc, RORg inh, uPA generation, BCR signal inh, Mito fusion yeast)
CCN(CC(=O)N(CC(C)C)c1c(N)n(CC(C)C)c(=O)[nH]c1=O)Cc1nc2ccccc2c(=O)[nH]1	Gal4-VP16 FLuc inconclusive, RORg inh 4µM, BCR signal inh inconclusive
Cc1ccc(COC(=O)c2ccc3ccccc3n2)cc1	Gal4-VP16 FLuc inconclusive, BCR signal inh inconclusive
CCOC(=O)C1=C(COC(=O)CCOc2cc(C)ccc2C)NC(=O)NC1C (stereo not given)	none (no result: Gal4-VP16 FLuc, RORg inh)
CCNc1ncc2nc(C)c(=O)n(CCc3ccccc3)c2n1	none (no result: uPA generation, a7 integrin act, BCR signal inh, Mito fusion yeast)
COc1ccc(NS(=O)(=O)c2csc(C(N)=O)c2)cc1	none
CN(C(=O)c1cccc(NC(=O)Cc2ccc(NC(=O)C3CCCN(C(=O)C4CCC4)C3)cc2)c1)C1CCCC1 (stereo not given)	none (no result: Gal4-VP16 FLuc, RORg inh, BCR signal inh, Mito fusion yeast)
COc1ccccc1/C=C1\SC(=S)N(Nc2nc(C)cc(C)n2)C1=O	RORg inh 11µM, BCR signal inh inconclusive (no result: uPA generation)
COc1cnc(-c2ccccn2)nc1N(C)c1ccccc1	Gal4-VP16 FLuc inconclusive, RORg inh 7.9µM
CCCn1nnnc1COc1ccc(C(N)=O)cc1	none
CC(=O)Nc1ccc(NS(=O)(=O)c2ccc(-c3cnc(C4CC4)o3)cc2)cc1	none
Cc1ccc(C)c(-c2nnc(NC(=O)C3=COCCO3)o2)c1	none (no result: Gal4-VP16 FLuc, RORg inh)
Cc1nc(SCC(=O)NCC2CCCO2)c2cc(-c3ccccc3)sc2n1 (stereo not given)	uPA generation 8.9µM, BCR signal inh inconclusive (no result: Gal4-VP16 FLuc, RORg inh)
Cc1ccc(-n2nnnc2SCC(=O)NCC2CCCO2)cc1C (stereo not given)	none (no result: Gal4-VP16 FLuc, RORg inh)
Cc1cc(NC(=O)c2ccc(S(=O)(=O)N3CCc4ccccc43)cc2)no1	Gal4-VP16 FLuc inconclusive, RORg inh 11.2µM, a7 integrin act inconclusive, BCR signal inh inconclusive
CNC(=O)c1[nH]cnc1C(=O)N[C@@H](C)C(=O)OC(C)(C)C	none
O=C(O)c1ccc(Nc2ccc(Cl)c(Cl)c2)c([N+](=O)[O-])c1	a7 integrin act inconclusive, Mito fusion yeast 14µM
COc1cccc2sc(N(CCCN(C)C)C(=O)c3ccc(S(=O)(=O)N4CCc5ccccc5C4)cc3)nc12	Gal4-VP16 FLuc 28µM, BCR signal inh inconclusive
O=C(CSCC(=O)N1CCCc2ccccc21)Nc1nc(-c2ccccc2)cs1	Mito fusion yeast 18µM
COc1ccc(-c2cc(C(=O)N/N=C(\C)c3ccco3)c3ccccc3n2)c(OC)c1	RORg inh 6.3µM
O=C(/C=C/c1ccco1)NCc1ccccn1	RORg inh 4.5µM
COc1ccc2c(c1)C1=NN(/C(C)=C/C(C)=O)C(c3cccc(F)c3)C1CC2 (stereo not given)	BCR signal inh inconclusive, Mito fusion yeast 18µM
S=c1[nH]nc(-c2ccccc2Br)n1Cc1ccccc1	Gal4-VP16 FLuc 6.31µM, RORg inh 4.47µM
O=C(CCn1cnnn1)Nc1ccccc1	none
CCN1C(=NCCCCO)N[C@@H](c2ccccc2)C(C(=O)OC)=C1C	none (no result: uPA generation, a7 integrin act)
COc1ccc(-n2cnnc2SCC(=O)Nc2cc(S(=O)(=O)N3CCCCC3)ccc2C)cc1	RORg inh inconclusive
Cc1ccccc1C1CC(=O)Oc2ccc(O)cc21 (stereo not given)	none (no result: uPA generation, a7 integrin act, BCR signal inh, Mito fusion yeast)
c1ccc2[nH]c(CSc3nc4ccccc4o3)nc2c1	Gal4-VP16 FLuc inconclusive, RORg inh 2µM, BCR signal inh inconclusive
COCCOC(=O)C1=C(C)NC(=S)NC1/C=C/c1ccccc1 (stereo not given)	none
Cc1cc(C(=O)COC(=O)c2ccc([N+](=O)[O-])o2)c(C)n1CC1CCCO1 (stereo not given)	RORg inh 20µM
O=C(c1ccco1)N1N=C(c2cccs2)CC1c1ccccc1O (stereo not given)	none
N#Cc1ccc2sn(-c3ccccc3)c(=O)c2c1	none (no result: Gal4-VP16 FLuc, RORg inh, uPA generation, BCR signal inh, Mito fusion yeast)
COc1cc(OC)c(OC)cc1/C=C1\CC(C)C/C(=C\c2cc(OC)c(OC)cc2OC)C1=O (stereo not given)	uPA generation 8.91µM, BCR signal inh inconclusive
COC(=O)c1ccccc1Sc1ncnc2onc(C)c12	Gal4-VP16 FLuc inconclusive, RORg inh 11µM, BCR signal inh inconclusive
Cc1ccc(Cl)cc1NC1=NC(=S)N(C(C)C)C12CCCCC2	Gal4-VP16 FLuc 3.5µM, RORg inh 2.8µM
Cc1ccc(Nc2ccc(C(=O)O)cc2[N+](=O)[O-])cc1	Mito fusion yeast inconclusive
